# Results filed as inconclusive are left out. Active and inactive are the calls of the source. The calls were made as follows: active = hit-call score of the fitted dose curve at least 0.9, where 1 is the maximum; inconclusive = response in the unintended direction; inactive = score below 0.9.
# Columns and labels:
# [1] = ACEA_AR_agonist_AUC_viability: ACEA Biosciences xCELLigence Real-Time Cell Analysis on Androgen Receptor Agonism for Viability (AID 2283775);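 as to AC50: viability read 80 hours after compound addition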
# How it was run: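 Read-out is area under the impedance curve at 80 h post-dose in 22Rv1 cells, with DMSO as baseline and signal loss taken as reduced viability. Compounds ran in duplicate from 100 uM final.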
# [2] = ACEA_AR_antagonist_AUC_viability: ACEA Biosciences xCELLigence Real-Time Cell Analysis on Androgen Receptor Antagonism for Viability (AID 2283776);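 also: 22Rv1 human prostate cancer cells growing on impedance electrode plates; area under impedance growth curve at 80 h after dosing as viability; hits lower the growth signal relative to DMSO meaning cytotoxicity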
# How it was run: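 Viability endpoint from label-free cell-index monitoring: 22Rv1 cultures treated with an eight-point 1:4 dilution series starting at 100 uM final, AUC at 80 h fitted against DMSO.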
# [3] = ACEA_ER_AUC_viability: ACEA Biosciences xCELLigence Real-Time Cell Analysis on Estrogen Receptor Agonism for Viability (AID 2283782);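 also: continuous compound exposure with impedance area under curve over 80 h; hit means loss of impedance signal meaning reduced cell growth or viability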
# How it was run: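 T47D cells preconditioned in phenol red-free RPMI with charcoal-stripped FBS, then dosed with 8-point 1:4 series from 100 uM (up to 0.5% DMSO). Impedance monitored up to ~80 h; area-under-curve loss versus DMSO taken as viability.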
# [4] = system: zebrafish Estrogen Receptor (ESR2B), gene 317733; assay: ATG_zfER2b_XSP1: Attagene TRANS-FACTORIAL Multi-Species (XSP1) HepG2 Assay for zebrafish Estrogen Receptor (ESR2B) (AID 2283773)
# How it was run: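 HepG2 cells transiently transfected with GAL4-UAS reporter units for chimeric zebrafish ER2b-Gal4, with 3 nM 6-alpha-fluorotestosterone present; reporter mRNA measured 24 h after dosing by RT-PCR and capillary electrophoresis, gain versus DMSO.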
# [5] = system: frog Estrogen Receptor (ESR2), gene 100174814; assay: ATG_frER2_XSP1: Attagene TRANS-FACTORIAL Multi-Species (XSP1) HepG2 Assay for frog Estrogen Receptor (ESR2) (AID 2283774)
# How it was run: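 HepG2 cells transiently transfected with GAL4-UAS reporter units expressing chimeric frog ER-Gal4; 3 nM 6-alpha-fluorotestosterone present. After 24 h dosing, reporter mRNA quantified by RT-PCR and capillary electrophoresis; gain-of-signal fitted relative to DMSO.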
# [6] = system: frog Estrogen Receptor (ESR1), gene 398734; assay: ATG_frER1_XSP1: Attagene TRANS-FACTORIAL Multi-Species (XSP1) HepG2 Assay for frog Estrogen Receptor (ESR1) (AID 2283777)
# How it was run: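 HepG2 cells transiently transfected with frog ER–GAL4 chimera and GAL4-UAS reporter, with 3 nM 6-alpha-fluorotestosterone present; 24 h dosing, reporter mRNA quantified by RT-PCR and capillary electrophoresis, gain of signal versus DMSO.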
# [7] = system: zebrafish Estrogen Receptor (ESR2A), gene 317734; assay: ATG_zfER2a_XSP1: Attagene TRANS-FACTORIAL Multi-Species (XSP1) HepG2 Assay for zebrafish Estrogen Receptor (ESR2A) (AID 2283778)
# How it was run: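 HepG2 cells transiently transfected with GAL4-UAS reporter units driven by a zebrafish ESR2A–Gal4 chimera; 24 h compound exposure with 3 nM 6-alpha-fluorotestosterone present. Reporter mRNA measured by RT-PCR with fluorescent capillary electrophoresis, fitted positive versus DMSO.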
# [8] = biological target: chicken Estrogen Receptor (ESR1), ESR1 (gene 396099) (UniProt P06212); assay: ATG_chERa_XSP1: Attagene TRANS-FACTORIAL Multi-Species (XSP1) HepG2 Assay for chicken Estrogen Receptor (ESR1) (AID 2283779)
# How it was run: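 HepG2 cells transiently transfected with GAL4-UAS reporter units for chimeric chicken ERα-Gal4, dosed 24 h with 3 nM 6-alpha-fluorotestosterone present. Reporter mRNA by RT-PCR and capillary electrophoresis; gain-of-signal fit versus DMSO.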
# [9] = biological target: Estrogen receptor (Homo sapiens) (UniProt P03372); assay: ATG_hERa_XSP1: Attagene TRANS-FACTORIAL Multi-Species (XSP1) HepG2 Assay for human Estrogen Receptor (ESR1) (AID 2283780)
# Procedure: ATG_XSP1_multi-species_TRANS is a cell-based, multiplexed assay created by modifying the existing Attagene TRANS-FACTORIAL system to include a panel of nuclear receptors from some or all the following species: human (Homo sapiens), mouse (Mus musculus), frog (Xenopus laevis), zebrafish (Danio rerio), chicken (Gallus gallus), and turtle (Chrysemys picta). The ECOTOX-FACTORIAL format uses HepG2, a human liver cell line, with measurements taken at 24 hours after chemical dosing in a 24-well plate. Xsp1 included 3 nM 6-alpha-fluorotestosterone to partially stimulate the androgen receptor.ATG_hERa_XSP1 is one of 29 assay components measured or calculated from the ATG_XSP1_multi-species_TRANS assay. It is designed to make measurements of mRNA induction, a form of inducible reporter, as detected with fluorescence intensity signals by Reverse transcription polymerase chain reaction (RT-PCR) and Capillary electrophoresis technology.The assay endpoint ATG_hERa_XSP1 was analyzed in the positive analysis fitting direction relative to DMSO as the negative control and baseline of activity. […] Furthermore, this assay endpoint can be referred to as a primary readout, because this assay has produced multiple assay endpoints where this one serves a reporter gene function. […]
# [10] = system: turtle Estrogen Receptor (ESR1), gene 101933533; assay: ATG_trERa_XSP1: Attagene TRANS-FACTORIAL Multi-Species (XSP1) HepG2 Assay for turtle Estrogen Receptor (ESR1) (AID 2283781)
# How it was run: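 Turtle ERa as a GAL4 chimera in transiently transfected HepG2 cells; reporter mRNA quantified 24 h after dosing by RT-PCR and capillary electrophoresis. 3 nM 6-alpha-fluorotestosterone present; gain of signal versus DMSO.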
# chicken Estrogen Receptor (ESR1), ESR1 (gene 396099), sequence (P06212 whole entry, looked up, the tested form may be a part): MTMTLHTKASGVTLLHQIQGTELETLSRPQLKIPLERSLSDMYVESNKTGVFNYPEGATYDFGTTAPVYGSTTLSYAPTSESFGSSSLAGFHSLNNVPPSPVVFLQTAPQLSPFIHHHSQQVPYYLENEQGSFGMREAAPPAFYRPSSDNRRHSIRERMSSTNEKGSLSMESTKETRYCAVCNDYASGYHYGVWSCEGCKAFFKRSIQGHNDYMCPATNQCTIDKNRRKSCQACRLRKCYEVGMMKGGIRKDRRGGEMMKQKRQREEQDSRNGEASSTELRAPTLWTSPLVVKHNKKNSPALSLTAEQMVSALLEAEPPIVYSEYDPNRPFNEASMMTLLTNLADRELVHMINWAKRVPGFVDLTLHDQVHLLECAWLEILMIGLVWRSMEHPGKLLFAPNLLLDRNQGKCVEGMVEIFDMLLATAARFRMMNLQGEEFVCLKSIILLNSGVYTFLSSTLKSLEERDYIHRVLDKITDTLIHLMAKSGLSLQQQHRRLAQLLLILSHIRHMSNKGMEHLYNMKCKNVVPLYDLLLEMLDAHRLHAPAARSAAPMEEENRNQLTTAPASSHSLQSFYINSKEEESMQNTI
# Estrogen receptor (Homo sapiens), sequence (P03372 whole entry, looked up): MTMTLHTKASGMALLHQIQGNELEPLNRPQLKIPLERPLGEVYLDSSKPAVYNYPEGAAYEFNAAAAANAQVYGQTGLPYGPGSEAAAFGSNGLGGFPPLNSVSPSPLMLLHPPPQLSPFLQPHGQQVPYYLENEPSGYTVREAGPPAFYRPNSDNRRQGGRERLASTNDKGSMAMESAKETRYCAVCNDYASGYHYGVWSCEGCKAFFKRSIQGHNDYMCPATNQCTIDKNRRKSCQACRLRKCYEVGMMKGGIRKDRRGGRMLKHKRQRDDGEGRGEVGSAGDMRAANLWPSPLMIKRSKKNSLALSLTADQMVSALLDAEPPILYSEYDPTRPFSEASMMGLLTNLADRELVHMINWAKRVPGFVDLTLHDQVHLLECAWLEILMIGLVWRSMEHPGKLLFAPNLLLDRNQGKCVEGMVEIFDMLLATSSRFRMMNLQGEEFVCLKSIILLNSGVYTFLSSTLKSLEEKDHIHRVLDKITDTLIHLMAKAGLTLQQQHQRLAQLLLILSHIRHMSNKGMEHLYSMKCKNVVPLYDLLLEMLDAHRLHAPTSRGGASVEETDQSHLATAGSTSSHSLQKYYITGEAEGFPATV
smiles,measurement,setting,value
CCCCCCCCCCCCN,outcome,[1],inactive
C=C(C)C(=O)O,outcome,[1],inactive
same,outcome,[2],inactive
same,outcome,[3],inactive
CCCCC[Si](OCC)(OCC)OCC,outcome,[1],inactive
same,outcome,[2],inactive
CC(C)CCCCCCCOC(=O)c1ccc(C(=O)OCCCCCCCC(C)C)c(C(=O)OCCCCCCCC(C)C)c1,outcome,[1],inactive
same,outcome,[2],inactive
CCC/C=C/C=O,outcome,[1],inactive
same,outcome,[2],inactive
OC1OC[C@@H](O)[C@H](O)[C@H]1O (stereo not given in full),outcome,[1],inactive
same,outcome,[2],inactive
CCCCCC(CO)CCC (stereo not given),outcome,[1],inactive
O=C1C(c2[nH]c3ccc(S(=O)(=O)O)cc3c2O)=Nc2ccc(S(=O)(=O)O)cc21,outcome,[1],inactive
CC(=O)OCCC(C)CC(C)(C)C (stereo not given),outcome,[1],inactive
same,outcome,[2],inactive
NC(=O)NC1NC(=O)NC1=O (stereo not given),outcome,[1],inactive
same,outcome,[2],inactive
O=C(O)c1ccc([N+](=O)[O-])cc1,outcome,[1],inactive
COc1ccc(O)cc1,outcome,[1],inactive
same,outcome,[2],inactive
same,outcome,[3],inactive
C=O,outcome,[1],inactive
same,outcome,[2],inactive
CC(C)=CCC[C@](C)(O)[C@@H]1CC=C(C)CC1,outcome,[1],inactive
same,outcome,[2],inactive
CN(C)CCCN,outcome,[1],inactive
same,outcome,[2],inactive
O=C(O)CCCCCCCC(=O)O,outcome,[1],inactive
same,outcome,[2],inactive
same,outcome,[3],inactive
CN(CCOc1ccc(CC2SC(=O)NC2=O)cc1)c1ccccn1 (stereo not given),AC50,[4],0.0787 µM (active)
same,outcome,[5],inactive
same,AC50,[6],0.0666 µM (active)
same,outcome,[7],inactive
same,AC50,[8],0.0353 µM (active)
same,outcome,[9],inactive
same,AC50,[10],0.0372 µM (active)
CCN(CC)c1ccc(C(=C2C=CC(=[N+](CC)CC)C=C2)c2ccc(S(=O)(=O)O)cc2S(=O)(=O)[O-])cc1,outcome,[1],inactive
CN(C)C(=N)N=C(N)N,AC50,[4],100 µM (active)
same,outcome,[3],inactive
CCCCCCCCC=O,outcome,[1],inactive
same,outcome,[2],inactive
same,outcome,[3],inactive
CCCCCCCCCCCCCCCCCC(=O)OCC(CC)CCCC (stereo not given),outcome,[1],inactive
same,outcome,[2],inactive
CCCCC(CC)COC(=O)/C=C\C(=O)OCC(CC)CCCC (stereo not given),outcome,[1],inactive
CSc1nc(NC2CC2)nc(NC(C)(C)C)n1,outcome,[1],inactive
same,outcome,[2],inactive
Cc1ccc(C(C)C)cc1O,outcome,[1],inactive
same,outcome,[2],inactive
same,outcome,[3],inactive
COc1c(Cl)c(Cl)c(Cl)c(Cl)c1Cl,outcome,[1],inactive
O=Nc1ccc(Nc2ccccc2)cc1,outcome,[1],inactive
same,outcome,[2],inactive
OCCOCCOCCOCCO,outcome,[1],inactive
same,outcome,[2],inactive
same,outcome,[3],inactive
c1ccc2[nH]ccc2c1,outcome,[1],inactive
same,outcome,[2],inactive
same,outcome,[3],inactive
COc1cc(C(C)(C)C)c(O)c(C(C)(C)C)c1,outcome,[1],inactive
same,outcome,[2],inactive
O=C(O)Cc1cccc2ccccc12,outcome,[1],inactive
same,outcome,[2],inactive
same,outcome,[3],inactive
NCCCN1CCOCC1,outcome,[1],inactive
same,outcome,[2],inactive
same,outcome,[3],inactive
CC(C)C[C@H]1C(=O)N2CCC[C@H]2[C@]2(O)O[C@](NC(=O)[C@@H]3C=C4c5cccc6[nH]c(Br)c(c56)C[C@H]4N(C)C3)(C(C)C)C(=O)N12,outcome,[1],inactive
same,outcome,[2],inactive
same,AC50,[3],4.31 µM (active)
CCCCCCCCCCCCCCCC(=O)OC[C@H](O)[C@H]1OC(=O)C(O)=C1O,outcome,[1],inactive
same,outcome,[2],inactive
same,AC50,[3],39.2 µM (active)
CCN(CC)c1ccc2c(-c3ccccc3C(=O)O)c3ccc(=[N+](CC)CC)cc-3oc2c1,AC50,[1],9.44 µM (active)
same,outcome,[2],inactive
CCN(CC)CCOC(=O)c1ccc(N)cc1,AC50,[1],20.5 µM (active)
same,outcome,[2],inactive
CC1COc2ccccc2N1C(=O)C(Cl)Cl (stereo not given),AC50,[1],2.33 µM (active)
same,AC50,[2],4.63 µM (active)
NC(=O)Nc1ccc(Cl)cc1,outcome,[1],inactive
CC1(C)C(=O)N(Br)C(=O)N1Cl,outcome,[1],inactive
same,outcome,[2],inactive
same,outcome,[3],inactive
CCCCCCCCCCC(CO)CCCCCCCC (stereo not given),AC50,[1],9.96 µM (active)
CC(C)C1CCC(O)CC1 (stereo not given),outcome,[3],inactive
c1ccc(CCCc2ccccn2)cc1,outcome,[1],inactive
same,outcome,[3],inactive
CCCCCCCCCC=O,outcome,[1],inactive
same,outcome,[3],inactive
Cc1ccc2ccccc2n1,outcome,[3],inactive
O=C(O)c1ccc(C(=O)O)cc1,outcome,[2],inactive
O=C1c2ccccc2C(=O)N1SC1CCCCC1,outcome,[2],inactive
same,AC50,[3],50 µM (active)
O=C(Cl)c1cccc(C(=O)Cl)c1,AC50,[2],8.27 µM (active)
same,outcome,[3],inactive
OCCN1CCNCC1,outcome,[1],inactive
same,outcome,[2],inactive
same,outcome,[3],inactive

# From PubChem BioAssay (EPA / NIEHS)
